The structures appear in SMILES notation. This is part of a sample that, as a whole, favours compounds with a hit. Of some 83,000 tested, about 20% had one in any assay.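 Step 1: grow cells in 96-well plates. Step 2: add test compound at a single concentration. Step 3: incubate 48 h. Step 4: record percent growth.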 Unmarked numbers belong to inactive results. Calls of active or inactive are those of the source. The calls were made as follows: active = growth percent below 10; inactive = the rest.

Common to all, as to assay: NCI-60 one-dose screen, 48 h (100 = growth as untreated, 0 = no growth, -100 = all killed)
What all share (settings): 10 µM unless noted

Assay [1] deals with MALME-3M melanoma.
Assay [2] deals with MDA-MB-231 breast.
Assay [3] deals with RXF 393 renal.
Assay [4] relates to SF-268 CNS.
The subject of assay [5] is SF-295 CNS.
In assay [6] the test system is SF-539 CNS.
In assay [7] the test system is UACC-257 melanoma.
Assay [8] has as its system M14 melanoma.
For assay [9], the system named is HCT-15 colon.
Assay [10] deals with HT29 colon.
Assay [11] has as its system SNB-75 CNS.
In assay [12] the test system is U251 CNS.
In assay [13] the test system is PC-3 prostate.
Assay [14] has as its system SK-MEL-5 melanoma.
In assay [15] the test system is UACC-62 melanoma.
In assay [16] the test system is SK-MEL-28 melanoma.
In assay [17] the test system is SK-MEL-2 melanoma.
Assay [18] concerns SNB-19 CNS.
Assay [19] has as its system LOX IMVI melanoma.

Turning to `CC[N+](C)(CC)CCCC(C)Nc1ccnc2cc(Cl)ccc12` (centres undefined), the growth was 104% in assay [1]; 114% in assay [2]; 125% in assay [3]; 91.4% in assay [4]; 108% in assay [5]; 105% in assay [6]. Further, the growth in assay [7] is 107%; in assay [8], 109%; in [9], 110%; in assay [10], 111%; in assay [11], 99.8%; in assay [12] it was 98.8%. The growth in assay [13] is 98%; in assay [14], 101%; in assay [15], 105%; in [16], 117%; in assay [17], 108%.
As for `Cn1cc(-c2nc(-c3c[nH]c4ncccc34)cs2)c2cccnc21`, the growth in assay [1] is 84.8%; in assay [2] it was 47.6%; in [3], 54.6%; in [4] it was 91.5%; in assay [5] it was 71.1%; in [6], 69.1%. Moreover, the growth in [7] was 105%; in [8], 42.5%; in assay [9], 43.6%; in assay [10], 73.1%; in assay [11], 47.1%; in assay [18], 82.5%. The growth was 71.6% in [12]; 76.6% in assay [13]; 57.8% in [14]; 58.6% in assay [15]; 54.3% in [19]; 90.6% in assay [16]. Besides, the growth in [17] was 52.7%.
`CCOC(=O)C(Cc1ccccc1)(C(=O)OCC)C(Br)C(=O)c1ccccc1` (centres undefined): the growth in assay [1] is 54.2%; in assay [2], 64.2%; in [3] it was 75.5%; in assay [4], 88%; in assay [5], 94.5%; in assay [6], 105%. Further, the growth is 70.9% in assay [7]; 84.1% in assay [8]; 41.9% in assay [9]; 69.7% in assay [10]; 73.5% in [11]; 97.5% in assay [18]. For the same compound, the growth is 88.1% in [12]; 87.2% in assay [14]; 70.4% in assay [19]; 91% in assay [16]; 83.5% in assay [17].
Turning to `COc1ccc2c(c1)nc(N)c1c3cc(OC)c(OC)cc3cn21`, the growth in assay [1] was 71.3%; in assay [2], 83.8%; in assay [3] it was 46.3%; in assay [4], 55.1%; in assay [5], 31%; in assay [6] it was 78.6%. Further, the growth in assay [7] was 94.8%; in [8], 31.6%; in assay [9], 30.4%; in assay [10], 9.28% (active); in [11] it was 57.1%; in [18] it was 62.2%. In addition, the growth in assay [12] was 30.6%; in assay [13] it was 53.1%; in assay [14], 34.1%; in [15], 22.1%; in [19], 53.2%; in [16], 57.5%. For the same compound, the growth in assay [17] was 47.7%.
For `COc1ccc2c(c1)nc(N)c1c3cc(C)c(C)cc3cn21`, the growth in [1] was 76.5%; in [2], 84.6%; in [3], 78.1%; in assay [4], 75.6%; in assay [5], 64.3%; in assay [6], 95.7%. For the same compound, the growth is 83.7% in assay [7]; 57.5% in [8]; 48.7% in assay [9]; 37.9% in assay [10]; 92.8% in [11]; 77.5% in [18]. Besides, the growth in [12] is 53.9%; in assay [13], 90.3%; in [14], 58.8%; in assay [15], 44%; in assay [19] it was 75.4%; in assay [16], 81.1%. Further, in assay [17], the growth was 84.4%.
For the compound `Cn1cc(-c2csc(-c3cn(C)c4ncccc34)n2)c2cc(Br)cnc21`, the growth in assay [1] was 107%; in assay [2] it was 61.9%; in assay [3] it was 81.2%; in [4], 105%; in [5], 82.1%; in assay [6] it was 109%. For the same compound, the growth in [7] was 96.2%; in assay [8], 80.7%; in [9], 81.1%; in assay [10] it was 100%; in [11] it was 73.1%; in assay [18], 98.5%. Moreover, the growth is 87.9% in assay [12]; 68.5% in assay [13]; 79.3% in assay [14]; 82.9% in assay [15]; 81.9% in assay [19]; 92.1% in [16]. The growth in [17] is 111%.
In the case of `O=C(CCc1nnc2sc(Cc3ccccc3Cl)nn12)c1nc2ccccc2[nH]1`, the growth was 112% in [1]; 76.5% in assay [2]; 90.9% in assay [3]; 84.9% in assay [4]; 103% in [5]; 107% in assay [6]. The growth in assay [7] is 102%; in assay [8] it was 99.2%; in assay [9], 92.3%; in assay [10], 99.4%; in assay [11] it was 78.7%; in [18] it was 96.2%. Moreover, the growth was 97% in assay [12]; 85.5% in assay [13]; 91.8% in assay [14]; 83.9% in [15]; 110% in assay [16]; 93% in assay [17].
As to `CC(=O)c1ccc2c3c(n(C)c2c1)CCCC3`, the growth in [1] is 118%; in assay [2], 101%; in [3], 112%; in assay [4], 101%; in [5], 97.7%; in [6], 98%. For the same compound, the growth in assay [7] was 116%; in [8], 108%; in assay [9], 105%; in assay [10] it was 92.6%; in [11], 92.1%; in assay [18], 99.6%. The growth in assay [12] is 102%; in assay [13], 100%; in assay [14] it was 102%; in [15], 96.5%; in [16], 96.5%; in [17] it was 104%.
With `COc1cc2c(cc1OC)C1CCN3C(=O)CCC3N1CC2` (centres undefined), the growth in [1] is 117%; in assay [2], 116%; in [3] it was 106%; in assay [4] it was 103%; in assay [5], 113%; in [6], 118%. Also, the growth in [7] is 108%; in assay [8], 116%; in assay [9], 110%; in [10], 109%; in [11], 105%; in assay [18], 111%. In addition, the growth is 112% in [12]; 107% in assay [13]; 113% in assay [14]; 97% in assay [15]; 110% in assay [16]; 119% in [17].
